Reference: PubChem BioAssay (Tox21)
“And” between values parts separate entries of the source, which are not always exact repeats. Equal values may be shown once. Inconclusive results are not listed. The source made the active and inactive calls. Unless noted, calls follow the shape of the dose curve; as a rule, active = well fitted curve in the direction sought with a large enough effect in the repeat runs; inconclusive = weak or mixed curves; inactive = no such curve, though single readings can be large; an effect the other way counts as inactive or inconclusive.

Experiments:
[1] = biological target: Thyrotropin-releasing hormone receptor (Homo sapiens) (UniProt P34981); experiment: qHTS assay to identify small molecule agonists of the thyrotropin-releasing hormone receptor (TRHR) signaling pathway (AID 1346891; calls by dose curve;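 also: HEK293 cells expressing TRHR with calcium dye readout; series mostly up to about 58 µM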)
Sequence of Thyrotropin-releasing hormone receptor (Homo sapiens) (P34981 whole entry, looked up): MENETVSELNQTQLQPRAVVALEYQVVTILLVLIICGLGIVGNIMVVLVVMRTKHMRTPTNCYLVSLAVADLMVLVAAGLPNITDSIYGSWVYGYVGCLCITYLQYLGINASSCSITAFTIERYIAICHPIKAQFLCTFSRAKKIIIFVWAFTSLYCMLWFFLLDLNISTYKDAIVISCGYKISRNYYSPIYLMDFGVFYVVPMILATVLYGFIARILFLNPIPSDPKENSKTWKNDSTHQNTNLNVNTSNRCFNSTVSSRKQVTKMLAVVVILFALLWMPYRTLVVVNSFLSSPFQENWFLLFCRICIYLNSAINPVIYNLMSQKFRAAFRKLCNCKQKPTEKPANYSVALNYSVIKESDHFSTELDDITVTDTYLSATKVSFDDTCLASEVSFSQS
Procedure, shortened: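 Overnight-plated (18 h, 37 °C, 5% CO2) TRHR-Hek293 cells; 2 h calcium dye at 37 °C; compound in DMSO; 3-min kinetic fluorescence read.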

[2] = Human pregnane X receptor (PXR) small molecule agonists, qHTS cell viability counter screen (AID 1346977); also: nearly all actives have a fitted effect of over 50% in size; also: potency is read from the fitted curve at half-maximal effect
Procedure, shortened: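 After a 5hr pre-incubation, PXR-Luc HepG2 cells received compounds plus positive control in DMSO and were kept 24hr at 37C. Cell viability was quantified by fluorescence from CellTiter-Fluor added for the final hour.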

[3] = Caspase-3/7 induction in HepG2 cells by small molecules, qHTS assay (AID 1346978); also: nearly all actives have a fitted effect of over 15% in size; also: potency is read from the fitted curve at half-maximal effect
Procedure, shortened: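 Wild-type HepG2 cells (2,000/well) were settled 5 h at 37 C, 5% CO2, then exposed to compounds in DMSO for 17 h. Caspase-3/7 activity was read by luminescence 30 min after adding Caspase-Glo 3/7 reagent at room temperature.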

[4] = Caspase-3/7 induction in CHO-K1 cells by small molecules, qHTS cell viability counter screen (AID 1346979); also: nearly all actives have a fitted effect of over 35% in size; also: potency is read from the fitted curve at half-maximal effect
Procedure, shortened: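 Multiplexed with Caspase-Glo 3/7 in CHO-K1 cells, this counter screen added CellTiter-Fluor after 16hr of compound exposure and recorded fluorescence 1hr later.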

[5] = Caspase-3/7 induction in CHO-K1 cells by small molecules, qHTS assay (AID 1346980); also: nearly all actives have a fitted effect of over 15% in size; also: potency is read from the fitted curve at half-maximal effect
Procedure, shortened: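 Wild-type cells were seeded at 1,500 per well and settled 5 hr at 37 C, 5% CO2, then exposed to DMSO-dissolved compounds for 17 hr. Caspase-Glo 3/7 reagent was added, and luminescence was read after 30min at room temperature.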

[6] = biological target: Nuclear receptor subfamily 1 group I member 2 (Homo sapiens) (UniProt O75469); experiment: Human pregnane X receptor (PXR) small molecule agonists, qHTS assay (AID 1346982); also: nearly all actives have a fitted effect of over 35% in size; also: potency is read from the fitted curve at half-maximal effect
Sequence of Nuclear receptor subfamily 1 group I member 2 (Homo sapiens) (O75469 whole entry, looked up): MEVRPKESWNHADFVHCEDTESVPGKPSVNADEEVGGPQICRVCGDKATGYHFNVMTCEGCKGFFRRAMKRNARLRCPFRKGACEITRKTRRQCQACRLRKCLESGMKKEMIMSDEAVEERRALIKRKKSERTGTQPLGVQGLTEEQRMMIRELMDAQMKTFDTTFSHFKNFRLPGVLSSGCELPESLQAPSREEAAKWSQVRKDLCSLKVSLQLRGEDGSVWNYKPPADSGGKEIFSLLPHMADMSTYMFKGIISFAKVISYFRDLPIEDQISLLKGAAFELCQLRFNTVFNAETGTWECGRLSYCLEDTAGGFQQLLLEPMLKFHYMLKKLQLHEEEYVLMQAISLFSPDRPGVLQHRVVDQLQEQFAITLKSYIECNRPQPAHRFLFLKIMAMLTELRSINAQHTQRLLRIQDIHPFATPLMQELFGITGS
Procedure, shortened: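 Tox21 qHTS; PXR-Luc HepG2; compounds pinned from DMSO; 24 hr, 37 C; ONE-Glo luciferase detection, 30 min room temperature.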

[7] = biological target: Nuclear receptor subfamily 1 group I member 2 (Rattus norvegicus) (UniProt Q9R1A7); experiment: Rat pregnane X receptor (rPXR) activation by small molecules, qHTS assay (AID 1346983); settings: rPXR luciferase reporter cells, One-Glo luminescence, 24 h; max activation: hits give high values; also: nearly all actives have a fitted effect of over 20% in size
Sequence of Nuclear receptor subfamily 1 group I member 2 (Rattus norvegicus) (Q9R1A7 whole entry, looked up): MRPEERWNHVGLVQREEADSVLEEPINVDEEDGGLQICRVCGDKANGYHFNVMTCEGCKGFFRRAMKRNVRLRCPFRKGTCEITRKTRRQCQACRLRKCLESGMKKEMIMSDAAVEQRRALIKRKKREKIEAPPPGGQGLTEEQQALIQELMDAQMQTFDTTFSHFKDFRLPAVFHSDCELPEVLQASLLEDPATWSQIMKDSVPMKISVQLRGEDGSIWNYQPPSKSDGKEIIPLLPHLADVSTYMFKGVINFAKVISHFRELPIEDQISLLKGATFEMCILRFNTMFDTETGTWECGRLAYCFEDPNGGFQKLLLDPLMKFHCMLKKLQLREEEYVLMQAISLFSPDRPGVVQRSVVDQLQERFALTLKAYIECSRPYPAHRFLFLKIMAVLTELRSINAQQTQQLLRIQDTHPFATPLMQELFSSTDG
Procedure, shortened: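 Cell-based rPXR luciferase reporter assay, 2,000 cells per well, rested 5hr at 37 C before compound addition in DMSO, then 24 hr at 37 C. One-Glo reagent was added and luminescence read after 30 min at room temperature.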

[8] = biological target: Nuclear receptor subfamily 1 group I member 2 (Homo sapiens) (UniProt O75469); experiment: CYP3A4 induction through human pregnane X receptor (PXR) by small molecules, qHTS assay (AID 1346984); also: nearly all actives have a fitted effect of over 40% in size
Procedure, shortened: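 Cells (DPX-2; HepG2 with PXR element plus CYP3A4-promoter luciferase) settled 5hr, then were treated 24hr at 37C. A 3hr, 3uM-final Luciferin-IPA step preceded luminescence measurement with One-Glo.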

[9] = biological target: Nuclear receptor subfamily 1 group I member 2 (Homo sapiens) (UniProt O75469); experiment: Human pregnane X receptor (PXR) activation by small molecules, qHTS assay (AID 1346985); also: nearly all actives have a fitted effect of over 40% in size
Procedure, shortened: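 DPX-2 cells (HepG2 co-transfected with a PXR response element and a CYP3A4-promoter luciferase construct) were seeded at 2,000 per well, rested 5 hr at 37C, then exposed to DMSO-dissolved compounds for 24 hr. Activation was read as luciferase luminescence.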

[10] = biological target: Cytochrome P450 2D6 (Homo sapiens) (UniProt P10635); experiment: Cytochrome P450 Family 2 Subfamily D Member 6 (CYP2D6) small molecule antagonists: luciferase reporter qHTS assay (AID 1671196); also: nearly all actives have a fitted effect of over 50% in size; also: potency is read from the fitted curve at half-maximal effect
Sequence of Cytochrome P450 2D6 (Homo sapiens) (P10635 whole entry, looked up): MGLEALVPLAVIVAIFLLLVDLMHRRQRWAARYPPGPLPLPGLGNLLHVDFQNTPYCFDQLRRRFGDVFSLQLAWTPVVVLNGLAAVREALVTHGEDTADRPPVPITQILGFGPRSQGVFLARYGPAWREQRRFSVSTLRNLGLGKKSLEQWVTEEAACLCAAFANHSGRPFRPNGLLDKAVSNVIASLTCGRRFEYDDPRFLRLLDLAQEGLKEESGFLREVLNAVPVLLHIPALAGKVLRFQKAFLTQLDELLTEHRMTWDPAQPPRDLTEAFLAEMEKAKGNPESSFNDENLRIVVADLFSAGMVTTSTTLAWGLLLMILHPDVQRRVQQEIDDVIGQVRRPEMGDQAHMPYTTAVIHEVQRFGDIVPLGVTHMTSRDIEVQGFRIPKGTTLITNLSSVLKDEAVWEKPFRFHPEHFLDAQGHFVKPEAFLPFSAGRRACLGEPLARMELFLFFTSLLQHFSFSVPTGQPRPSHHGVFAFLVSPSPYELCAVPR
Procedure, shortened: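 Room-temperature luminescent CYP2D6 activity assay: compound preincubated 10 min with enzyme–substrate mix, NADPH-initiated reaction 1 h, detection reagent 20 min before reading.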

[11] = biological target: Cytochrome P450 2C9 (Homo sapiens) (UniProt P11712); experiment: Cytochrome P450 Family 2 Subfamily C Member 9 (CYP2C9) small molecule antagonists: luciferase reporter qHTS assay (AID 1671198); also: nearly all actives have a fitted effect of over 50% in size; also: potency is read from the fitted curve at half-maximal effect
Sequence of Cytochrome P450 2C9 (Homo sapiens) (P11712 whole entry, looked up): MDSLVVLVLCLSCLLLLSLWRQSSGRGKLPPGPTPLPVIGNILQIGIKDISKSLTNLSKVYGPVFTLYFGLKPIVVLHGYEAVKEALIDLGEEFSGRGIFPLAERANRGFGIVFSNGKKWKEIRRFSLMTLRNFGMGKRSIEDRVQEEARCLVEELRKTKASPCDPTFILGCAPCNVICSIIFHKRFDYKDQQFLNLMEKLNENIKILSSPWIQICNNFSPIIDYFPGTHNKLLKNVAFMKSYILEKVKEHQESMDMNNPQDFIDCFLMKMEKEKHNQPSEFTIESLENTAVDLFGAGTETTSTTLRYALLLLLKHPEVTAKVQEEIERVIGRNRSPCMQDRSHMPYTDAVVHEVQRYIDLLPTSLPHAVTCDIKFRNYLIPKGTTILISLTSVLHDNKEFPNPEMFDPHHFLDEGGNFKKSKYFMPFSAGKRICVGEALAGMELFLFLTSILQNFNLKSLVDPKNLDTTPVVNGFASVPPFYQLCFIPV
Procedure, shortened: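 CYP2C9 activity was measured with a P450-Glo proluciferin substrate. Enzyme–substrate mix was held with compound for 10 min at room temperature, then NADPH regeneration solution was added for 1 h at 37C. Luciferin product was read as luminescence.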

[12] = biological target: Cytochrome P450 1A2 (Homo sapiens) (UniProt P05177); experiment: Cytochrome P450 Family 1 Subfamily A Member 2 (CYP1A2) small molecule antagonists: luciferase reporter qHTS assay (AID 1671199); also: nearly all actives have a fitted effect of over 50% in size; also: potency is read from the fitted curve at half-maximal effect
Sequence of Cytochrome P450 1A2 (Homo sapiens) (P05177 whole entry, looked up): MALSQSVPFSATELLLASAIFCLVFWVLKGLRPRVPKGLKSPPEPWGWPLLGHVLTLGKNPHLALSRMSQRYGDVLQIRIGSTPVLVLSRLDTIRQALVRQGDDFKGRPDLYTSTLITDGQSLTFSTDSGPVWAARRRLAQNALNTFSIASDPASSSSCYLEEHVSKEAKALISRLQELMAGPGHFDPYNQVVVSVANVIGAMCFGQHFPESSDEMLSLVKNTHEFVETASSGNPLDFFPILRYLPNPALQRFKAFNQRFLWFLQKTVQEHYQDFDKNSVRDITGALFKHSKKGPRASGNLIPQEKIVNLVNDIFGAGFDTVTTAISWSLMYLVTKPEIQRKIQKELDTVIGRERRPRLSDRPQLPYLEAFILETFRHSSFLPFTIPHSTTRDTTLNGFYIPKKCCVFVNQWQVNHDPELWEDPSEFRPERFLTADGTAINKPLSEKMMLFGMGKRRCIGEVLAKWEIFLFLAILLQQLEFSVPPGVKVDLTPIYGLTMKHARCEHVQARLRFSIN
Procedure, shortened: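 Room-temperature CYP1A2 reaction with proluciferin substrate: compounds added from DMSO, 10 min preincubation, NADPH regeneration for 1 h. Luciferin detection reagent then added; luminescence recorded as RLU.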

[13] = biological target: Voltage-gated inwardly rectifying potassium channel KCNH2 (Homo sapiens) (UniProt Q12809); experiment: Human Ether-a-go-go-Related Gene (hERG) channel small molecule antagonists: fluorescence cell-based qHTS assay (AID 1671200); also: nearly all actives have a fitted effect of over 50% in size; also: potency is read from the fitted curve at half-maximal effect
Sequence of Voltage-gated inwardly rectifying potassium channel KCNH2 (Homo sapiens) (Q12809 whole entry, looked up): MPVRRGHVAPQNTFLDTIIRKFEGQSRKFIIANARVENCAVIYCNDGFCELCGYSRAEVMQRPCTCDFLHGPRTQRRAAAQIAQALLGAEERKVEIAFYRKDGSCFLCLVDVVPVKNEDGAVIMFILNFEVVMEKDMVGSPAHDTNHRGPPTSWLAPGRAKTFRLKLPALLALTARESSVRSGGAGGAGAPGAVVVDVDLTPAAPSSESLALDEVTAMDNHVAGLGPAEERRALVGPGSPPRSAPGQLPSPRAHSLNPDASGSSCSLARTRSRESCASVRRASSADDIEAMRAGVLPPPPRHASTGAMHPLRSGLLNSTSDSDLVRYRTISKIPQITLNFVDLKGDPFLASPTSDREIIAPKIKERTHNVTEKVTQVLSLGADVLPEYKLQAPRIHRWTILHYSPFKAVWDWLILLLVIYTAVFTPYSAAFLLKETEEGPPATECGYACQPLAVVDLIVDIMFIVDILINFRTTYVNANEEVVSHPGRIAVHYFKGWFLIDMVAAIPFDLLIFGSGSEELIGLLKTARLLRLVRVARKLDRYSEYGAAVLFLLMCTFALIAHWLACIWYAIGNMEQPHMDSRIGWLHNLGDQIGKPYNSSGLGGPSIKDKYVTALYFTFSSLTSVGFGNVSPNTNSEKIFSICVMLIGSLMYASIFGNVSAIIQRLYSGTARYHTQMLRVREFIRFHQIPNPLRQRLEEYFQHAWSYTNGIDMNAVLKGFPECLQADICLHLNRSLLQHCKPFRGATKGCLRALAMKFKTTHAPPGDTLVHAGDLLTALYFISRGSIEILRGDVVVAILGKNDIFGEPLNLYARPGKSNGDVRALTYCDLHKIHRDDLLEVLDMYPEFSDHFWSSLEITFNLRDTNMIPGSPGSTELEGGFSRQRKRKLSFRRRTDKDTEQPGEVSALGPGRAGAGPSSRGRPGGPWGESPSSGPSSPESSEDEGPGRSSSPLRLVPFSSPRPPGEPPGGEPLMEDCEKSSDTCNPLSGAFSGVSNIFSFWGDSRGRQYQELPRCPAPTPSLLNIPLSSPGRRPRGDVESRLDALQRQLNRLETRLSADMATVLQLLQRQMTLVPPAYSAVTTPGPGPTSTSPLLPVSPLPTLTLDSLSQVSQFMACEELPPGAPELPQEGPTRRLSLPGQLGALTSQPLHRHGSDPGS
Procedure, shortened: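 Cell line hERG-U2OS; dye FluxOR II, 1 h RT dark; Tl+ stimulus; ex 480/em 540 nm, read each second for 2 min.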

[14] = biological target: Cytochrome P450 3A4 (Homo sapiens) (UniProt P08684); experiment: Cytochrome P450 Family 3 Subfamily A Member 4 (CYP3A4) small molecule antagonists: luciferase reporter qHTS assay (AID 1671201)
Sequence of Cytochrome P450 3A4 (Homo sapiens) (P08684 whole entry, looked up): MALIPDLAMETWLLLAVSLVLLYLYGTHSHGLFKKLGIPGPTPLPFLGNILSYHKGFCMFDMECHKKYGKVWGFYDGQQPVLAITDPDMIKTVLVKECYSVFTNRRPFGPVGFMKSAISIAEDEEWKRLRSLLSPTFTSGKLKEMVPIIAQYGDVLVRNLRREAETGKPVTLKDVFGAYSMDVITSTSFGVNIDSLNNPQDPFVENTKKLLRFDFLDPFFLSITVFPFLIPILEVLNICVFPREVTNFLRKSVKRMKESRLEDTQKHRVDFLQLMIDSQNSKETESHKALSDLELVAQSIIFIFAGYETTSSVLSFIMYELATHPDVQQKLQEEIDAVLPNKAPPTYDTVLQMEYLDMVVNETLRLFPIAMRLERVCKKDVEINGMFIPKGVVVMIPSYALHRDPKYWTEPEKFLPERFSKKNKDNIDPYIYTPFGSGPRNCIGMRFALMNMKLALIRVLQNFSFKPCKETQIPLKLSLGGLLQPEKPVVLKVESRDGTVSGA
Procedure, shortened: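 Room-temperature assay throughout: 10 min compound–enzyme/substrate preincubation, 1 h reaction after NADPH regeneration solution, 20 min detection. Luciferin formed from proluciferin substrate is quantified by luminescence.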

[15] = biological target: Cytochrome P450 2C19 (Homo sapiens) (UniProt P33261); experiment: Cytochrome P450 Family 2 Subfamily C Member 19 (CYP2C19) small molecule antagonists: luciferase reporter qHTS assay (AID 1671197); also: nearly all actives have a fitted effect of over 65% in size; also: potency is read from the fitted curve at half-maximal effect
Sequence of Cytochrome P450 2C19 (Homo sapiens) (P33261 whole entry, looked up): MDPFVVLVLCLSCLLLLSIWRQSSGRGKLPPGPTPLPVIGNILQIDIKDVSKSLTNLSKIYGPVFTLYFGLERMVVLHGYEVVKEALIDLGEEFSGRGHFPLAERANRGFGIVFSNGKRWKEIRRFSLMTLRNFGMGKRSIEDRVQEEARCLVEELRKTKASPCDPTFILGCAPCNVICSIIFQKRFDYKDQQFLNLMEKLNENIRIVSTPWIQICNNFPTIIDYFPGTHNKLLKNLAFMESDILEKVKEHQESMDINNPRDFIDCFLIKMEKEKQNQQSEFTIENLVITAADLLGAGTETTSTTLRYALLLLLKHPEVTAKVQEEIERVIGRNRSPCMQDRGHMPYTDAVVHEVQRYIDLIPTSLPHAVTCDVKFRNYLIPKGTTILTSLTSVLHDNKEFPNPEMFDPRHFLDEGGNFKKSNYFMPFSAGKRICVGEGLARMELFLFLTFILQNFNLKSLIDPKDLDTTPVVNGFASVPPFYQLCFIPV
Procedure, shortened: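 Inhibition of CYP2C19 was scored from loss of luminescence in a P450-Glo proluciferin substrate assay, NADPH-started and run 1 h at 37C, with ketoconazole as positive control.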

[16] = Caspase-3/7 induction in HepG2 cells by small molecules, qHTS cell viability counter screen (AID 1346981); also: series mostly up to about 92 µM; nearly all actives have a fitted effect of over 30% in size
Procedure, shortened: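 After a 5-hr attachment period at 37 C and 5% CO2, wild-type HepG2 cells received compounds in DMSO. Sixteen hours later CellTiter-Fluor was dispensed and the fluorescent signal quantified after a further hour.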
% is scaled to controls: 0 for no effect and ±100 for the full control effect.

CCOC(C)=O
inactive: Potency [1] | Potency [2] | Potency [3] | Potency [4] | Potency [5] | Potency [6] | max activation [7] -1.67% | Potency [8] | Potency [9] | Potency [10] | Potency [11] | Potency [12] | Potency [13] | Potency [14]

Cc1c(C)c2c(c(C)c1OC(=O)CCC(=O)OCCO)CC[C@@](C)(CCC[C@H](C)CCC[C@H](C)CCCC(C)C)O2
inactive: Potency [1] | Potency [2] | Potency [3] | Potency [4] | Potency [5] | Potency [6] | Potency [10] | Potency [15] | Potency [13]
active: Potency [12] 27.5 µM

CCC1NC(=O)c2cc(S(N)(=O)=O)c(Cl)cc2N1 (stereo unspecified)
inactive: Potency [1] | Potency [2] | Potency [3] | Potency [4] | Potency [5] | Potency [16] | Potency [13]

CC1CC(OC(=O)C(O)c2ccccc2)CC(C)(C)N1C (stereo unspecified)
inactive: Potency [1] | Potency [2] | Potency [3] | Potency [4] | Potency [5] | Potency [16] | Potency [11] | Potency [12] | Potency [13]

O=C(O)CCCCCCCCCCCBr
inactive: Potency [1] | Potency [2] | Potency [3] | Potency [4] | Potency [5] | Potency [16] | Potency [6] | Potency [11] | Potency [12] | Potency [13] | Potency [14]

COC(=O)[C@H]1[C@H]2C[C@@H]3c4[nH]c5cc(OC)ccc5c4CCN3C[C@H]2C[C@@H](OC(=O)/C=C/c2ccc(O)c(OC)c2)[C@@H]1OC
inactive: Potency [1] | Potency [3] | Potency [5] | Potency [10] | Potency [15] | Potency [12]
active: Potency [2] 23.7 µM | Potency [4] 26.6 µM | Potency [6] 11.9 µM | Potency [13] 0.848 µM

CCCCCCCCCI
inactive: Potency [1] | Potency [2] | Potency [3] | Potency [4] | Potency [5] | Potency [16] | Potency [6] | Potency [15] | Potency [12] | Potency [13] | Potency [14]

C[C@]12CC[C@@H]3c4ccc(O)cc4CC[C@H]3[C@@H]1CC[C@@H]2OC(=O)CCC1CCCC1
inactive: Potency [1] | Potency [2] | max activation [7] 4.34% and -0.252% | Potency [8] | Potency [10] | Potency [13] | Potency [14]
active: Potency [3] 61.1 µM | Potency [4] 54.5 µM and 29.8 µM | Potency [5] 43.3 µM | Potency [6] 21.7 µM and 23.7 µM | Potency [15] 14.2 µM | Potency [11] 17.8 µM and 17.4 µM | Potency [12] 17.8 µM

CO/N=C(/C(=O)N[C@@H]1C(=O)N2C(C(=O)O)=C(COC(N)=O)CS[C@H]12)c1ccco1
inactive: Potency [1] | Potency [2] | Potency [3] | Potency [4] | Potency [5] | Potency [16] | max activation [7] -0.884% | Potency [10] | Potency [12] | Potency [13]

CC/C=C1/OC(=O)c2ccccc21
inactive: Potency [1] | Potency [2] | Potency [3] | Potency [4] | Potency [5] | Potency [16] | Potency [6] | Potency [13] | Potency [14]
active: Potency [12] 5.51 µM

Cc1ccccc1S
inactive: Potency [1] | Potency [2] | Potency [3] | Potency [4] | Potency [5] | Potency [16] | Potency [13] | Potency [14]
active: Potency [10] 28.5 µM | Potency [12] 50.7 µM
